Measurements published in PubChem BioAssay (NCI).
About 79,000 compounds went through this panel and 15% of them were active in at least one assay; those are over-represented in the sample as a whole. No stated cut-off is given here; in the data, active means growth inhibition above about 70%; inactive means the rest.

What was measured:
[1] = NCI Yeast Anticancer Drug Screen. Data for the rad50 strain (AID 155);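 further: 0% = growth of vehicle-only cultures of the same strain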; conditions: S. cerevisiae rad50 strain growth inhibition; at 50.0 µM; hits give high values
Outline: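 Inhibition values express reduced yeast growth in compound-treated cultures relative to vehicle-treated controls.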

[2] = NCI Yeast Anticancer Drug Screen. Data for the mec2-1 strain (AID 157); conditions: S. cerevisiae mec2-1 strain, at 50.0 µM, hits give high values
Outline: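 Each compound was tested on mec2-1 yeast, a strain altered in DNA damage repair or cell cycle control. Growth inhibition is reported relative to vehicle.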

[3] = NCI Yeast Anticancer Drug Screen. Data for the sgs1 mgt1 strain (AID 161);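 further: 0% = growth of cultures given vehicle only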; conditions: S. cerevisiae sgs1 mgt1 strain, at 50.0 µM, hits give high values
Outline: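 Test agents were incubated with a DNA-repair-mutant yeast strain. Growth was then read and compared against vehicle-treated controls.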

[4] = NCI Yeast Anticancer Drug Screen. Data for the cln2 rad14 strain (AID 165);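 further: 0% = growth equal to vehicle treated cultures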; conditions: S. cerevisiae cln2 rad14 strain, at 50.0 µM, hits give high values
Outline: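 Test compounds were added to cln2 rad14 yeast cultures; inhibition of growth was then determined by comparison with vehicle treatment.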

[5] = NCI Yeast Anticancer Drug Screen. Data for the bub3 strain (AID 167); conditions: S. cerevisiae bub3 mutant strain, at 50.0 µM, hits give high values
Outline: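 Steps: expose the mutant yeast strain to compound; grow alongside vehicle-treated cultures; measure growth; express inhibition against the vehicle cultures.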

[6] = NCI Yeast Anticancer Drug Screen. Data for the mlh1 rad18 strain (AID 175); conditions: S. cerevisiae mlh1 rad18 strain growth inhibition; at 50.0 µM; hits give high values
Outline: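 Inhibition values reflect reduced growth of mutant yeast versus vehicle-treated controls following compound exposure; the mutations affect DNA damage repair.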

Measured: growth inhibition

Clc1cnc(Oc2ccccc2)c2ccccc12
inactive: [1] 2.3% | [2] -22.2% | [3] -10.2% | [4] -37.4% | [5] -1.5% | [6] -9.35%

CCCCCCCCCCCCCCCCCC
inactive: [1] -9.7% | [2] -6.9% | [3] -16.2% | [4] 6.7% | [5] 0.25% | [6] -2.15%

COc1ccc(C(O)c2ccc(OC)cc2)cc1
inactive: [1] -10.8% | [2] -16.6% | [3] -23.9% | [4] 10.1% | [5] -22.3% | [6] -7.6%

O=S(=O)(Oc1cccc2ccccc12)c1ccc(Br)cc1
inactive: [1] 3.15% | [2] -13.4% | [3] 10.2% | [4] -9.75% | [5] 30.7% | [6] -10.3%

CCC(CC)C1OCC(O)CO1 (stereo not given) (tested in a mixture with another compound)
inactive: [1] 20.4% | [2] 2.7% | [3] 10% | [4] 6.85% | [5] 22.1% | [6] 17.4%

CCOC(=O)C1=C(c2ccccc2)NC(c2ccccc2)=C(C(=O)OCC)c2c1c(=O)cc[nH]c2=O
inactive: [1] -19.6% | [2] 1.45% | [3] 18.1% | [4] 18.2% | [5] -9.9% | [6] 2.35%

CC1=CC(N)C2CC1C2(C)C (stereo not given)
inactive: [1] -9.3% | [2] -17.1% | [3] -29.1% | [4] -37.6% | [5] -2.2% | [6] -1.65%

OCC(CBr)(CBr)CBr
inactive: [1] 2.45% | [2] -2% | [3] 8.25% | [4] 19.3% | [5] 4.45% | [6] -3.85%

CCC(=O)c1cc(-c2ccccc2)nc2ccc(OC)cc12
inactive: [1] 2.6% | [2] 1.2% | [3] 11.5% | [4] -23.4% | [5] -12.2% | [6] -24.4%

N#CCCN(C1=NN(C(=O)CC(=O)Nc2ccccc2)C(c2ccccc2)C1)c1ccccc1Cl (stereo not given)
inactive: [1] -5.05% | [2] -3.9% | [3] -36% | [4] 27.9% | [5] -1.15% | [6] -9.2%

O=C(O)c1cc(Br)sc1Br
inactive: [1] 8.75% | [2] -12.4% | [3] -8.8% | [4] 0.7% | [5] -9.6% | [6] -15.1%

C=C1CN(C(=O)NCCCl)C1
inactive: [1] 10.6% | [2] 17.4% | [3] 4.15% | [4] -11.3% | [5] 4.1% | [6] -7.8%

CCC1SC(N)=NC1=O (stereo not given)
inactive: [1] 16.1% | [2] 9.65% | [3] 24.7% | [4] 20.4% | [5] 10.2% | [6] 5.55%

NCC1OC(OC2C(CO)OC(OC3C(O)C(N)CC(N)C3OC3OC(CO)C(O)C(O)C3N)C2O)C(N)C(O)C1O (stereo not given)
inactive: [1] 33.8% | [2] -18.1% | [3] 1.85% | [4] 1.4% | [5] 27.6% | [6] 33.7%

ClCCc1ccccc1CC1=NCCc2ccccc21
inactive: [1] 18.6% | [2] -26.4% | [3] -23.7% | [4] 6.3% | [5] -12.8% | [6] 54.8%

CCC(C(=O)c1ccccc1)c1cccc2c1N(C(C)=O)CC2 (stereo not given)
inactive: [1] 0.05% | [2] 6.9% | [3] -7.5% | [4] -5.6% | [5] 11.2% | [6] 20.1%

COC(=O)C1C2OC(C(Br)C2Br)C1C(=O)OC (stereo not given)
inactive: [1] -12.1% | [2] -9.5% | [3] -1.15% | [4] -1.95% | [5] -1.65% | [6] -10.2%

O=S(=O)(NO)c1ccc(Cl)cc1
inactive: [1] 12.5% | [2] 7.8% | [3] 8.35% | [4] 23.8% | [5] 6.7% | [6] 3.2%

Nn1c(C23CC4CC(CC(C4)C2)C3)n[nH]c1=S
inactive: [1] 4.35% | [2] 5.65% | [3] 36.1% | [4] -6.85% | [5] 16.6% | [6] 28.1%

C=CCNC(=S)Nc1cccc(OC(=O)NC2CCCCC2)c1
inactive: [1] -0.15% | [2] 2.05% | [3] 3.75% | [4] -19.6% | [5] 14.3% | [6] -4.7%
